The results in this text go back to PubChem BioAssay (NCI).

Compounds without any hit were thinned out: in the full panel of roughly 83,000, 20% have a hit.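 Step 1: grow cells in 96-well plates. Step 2: add test compound at a single concentration. Step 3: incubate 48 h. Step 4: record percent growth.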 Active and inactive are the calls of the source. The calls were made as follows: active = growth percent below 10; inactive = the rest.

This test concerns MDA-MB-468 breast. The test is described as follows: NCI-60 one-dose screen, 48 h (100 = growth as untreated, 0 = no growth, -100 = all killed). The note with it: 10 µM unless noted.
`O=C1C(Cl)=C(Nc2ccccc2)C(=O)C(Cl)=C1Nc1ccccc1`: the growth is 102% (inactive).
On to `S=C=NP1(N=C=S)=NP(N=C=S)(N=C=S)=NP(N=C=S)(N=C=S)=NP(N=C=S)(N=C=S)=N1` (centres undefined), for which the growth was 107% (inactive).
Consider `COc1cc(C(=O)/C=C/c2c(-c3ccc(F)cc3)nc3sccn23)cc(OC)c1OC`, for which the growth was 12.8% (inactive).
As for `COc1ccc(NC(=O)c2ccc(C(=O)Nc3ccc(OC)cc3OC)cc2)c(OC)c1`, the growth was 85% (inactive).
As to `COc1cc(-c2cc(-c3ccc(Nc4ccnc5cc(Cl)ccc45)cc3)nc(N3CCOCC3)n2)cc(OC)c1OC`, the growth was -43.9% (active).
The same measure for `NC(=N\N=C/c1ccccc1[N+](=O)[O-])/C(N)=N\N=C/c1ccccc1[N+](=O)[O-]`: 101% (inactive); for `Cc1nn(-c2ccccc2)c(Oc2c(Cl)cccc2Cl)c1/C=N/N=c1\sc2ccccc2n1C`: 39.7% (inactive).
In the case of `CCN1CCN(CC(=O)Nc2nc3ccc(NCc4ccc(C)cc4)cc3s2)CC1`, the growth is 68.2% (inactive).
Consider `Clc1cc(Cl)cc(N2N=C(c3cccc(Nc4ccncc4)c3)CC2c2ccc(Br)cc2)c1` (centres undefined), for which the growth is 44.9% (inactive).
